The source of these data is PubChem BioAssay AID1851 (National Center for Advancing Translational Sciences (NCATS), 2009).

Several values for one entry are separate records, joined by “and”; a condition that tells them apart may be missing. Equal entries are not always repeated. About 5,700 (36%) of roughly 16,000 compounds were called active. Roughly 24% stayed inconclusive and do not appear here. Some of the results follow. Unmarked numbers belong to inactive results. Calls come from the whole dose curve; as a rule, active = well fitted curve in the direction sought with a large enough effect; inconclusive = small, poorly fitted or top-dose-only effect, or effect the other way; inactive = no such curve, though single readings can be large or run the other way.
% is set by controls: 0 for no effect and ±100 for the full control effect.

Cytochrome P450 1A2 (Homo sapiens), sequence (P05177 whole entry, looked up): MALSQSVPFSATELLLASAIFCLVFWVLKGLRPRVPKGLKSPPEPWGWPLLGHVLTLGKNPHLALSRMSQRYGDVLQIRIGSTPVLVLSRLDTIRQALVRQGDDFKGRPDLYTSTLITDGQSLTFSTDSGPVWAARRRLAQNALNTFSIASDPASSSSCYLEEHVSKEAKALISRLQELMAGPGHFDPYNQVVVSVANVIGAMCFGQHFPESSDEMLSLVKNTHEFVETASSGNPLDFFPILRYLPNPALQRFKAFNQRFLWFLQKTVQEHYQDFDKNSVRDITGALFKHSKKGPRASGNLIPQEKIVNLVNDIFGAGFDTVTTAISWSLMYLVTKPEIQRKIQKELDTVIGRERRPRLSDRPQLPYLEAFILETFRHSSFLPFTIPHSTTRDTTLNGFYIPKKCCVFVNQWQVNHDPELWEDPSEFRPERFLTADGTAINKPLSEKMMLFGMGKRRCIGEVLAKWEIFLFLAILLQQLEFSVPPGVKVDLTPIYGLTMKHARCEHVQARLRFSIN

This experiment addresses Cytochrome P450 1A2 (Homo sapiens) (UniProt P05177). Kind of experiment: Cytochrome panel assay with activity outcomes. The settings on record: recombinant CYP, pro-luciferin dealkylation, luminescence, p450-cyp1a2; series mostly up to 57.1 µM.
`CCN(CC)c1ccc(NC(=O)c2cnn(CC)c2)cc1`: the AC50 entry was “inactive”. On the same count and under the same terms, then `COc1cccc(/C=c2/s/c(=C(\C#N)C(=O)N3CCOCC3)n(-c3ccccc3)c2=O)c1`, with “inactive”; and `O=C(c1ccc(N2CCCCC2)c([N+](=O)[O-])c1)N(Cc1ccccc1)c1ccccn1`, with 14.1 µM (active).

As to `CC1=C(CC(=O)O)c2cc(F)ccc2/C1=C\c1ccc(S(C)=O)cc1` (stereo not given), the AC50 was 3.98 µM (active) and 12.6 µM (active). In the case of `Cc1nn(-c2ccccc2)c2c1C(c1ccc(O)c(O)c1)N1C(=N2)C(Nc2ccccc2)=Nc2ccccc21` (stereo not given), the AC50 result is “inactive”. Take `O=[N+]([O-])c1cccnc1N1CCCCC1`: the AC50 was 5.01 µM (active). In the case of `CO[C@@H]1/C=C\O[C@]2(C)Oc3c(C)c(O)c4c(O)c(cc(O)c4c3C2=O)NC(=O)/C(C)=C\C=C/[C@H](C)[C@@H](O)[C@H](C)[C@H](O)[C@H](C)[C@H](OC(C)=O)[C@@H]1C`, the activity, negative = inhibition is -9.97% [at 11.4 µM].

Take `Cc1cnc(CNc2ncncc2-c2ccccc2C#N)cn1`: the AC50 was 0.251 µM (active). Same read-out and setting: then `Cc1cc(NC(=O)c2cccc(F)c2)no1`, with 17.8 µM (active).

For `CC(=O)OC[C@H]1O[C@@H](O/N=C(\C)CCN2CCCCc3nc(C)c(C)cc32)[C@H](OC(C)=O)[C@@H](OC(C)=O)[C@H]1OC(C)=O`, the activity, negative = inhibition is -3.61% [at 11.4 µM]. In the case of `COc1ccc(Nc2ncc(C(=O)N3CCN(Cc4ccccc4)CC3)c3ccccc23)cc1`, the AC50 entry was “inactive”. As to `COc1ccc(O[C@H]2C=C[C@@H](c3ccccc3)O[C@H]2CO/N=C\C[C@@H]2C=C[C@H](OC(C)=O)[C@H](COC(C)=O)O2)cc1`, the activity, negative = inhibition is 1.58% [at 11.4 µM]. As for `O=C(NC1(C(F)(F)F)C(=O)Nc2c1c(=O)[nH]c(=O)n2-c1ccc(F)cc1)c1cccnc1` (stereo not given), the AC50 entry is “inactive”. On the same count and under the same terms, then `O=c1[nH]c(=O)c2nc3ccccc3nc2[nH]1`, with 12.6 µM (active); and `COc1ccc(-n2c(=O)c(-c3cccc(Cl)c3)nc3cncnc32)cc1`, with 1 µM (active). On the same count and under the same terms, to `OC(COCC1COc2ccccc2O1)CN1CCc2ccccc2C1` (stereo not given) belongs 5.01 µM (active); to `COc1ccc(NC(=O)c2ccc3c(=O)n(Cc4ccco4)c(=S)[nH]c3c2)c(OC)c1`, 0.794 µM (active); to `CC(C)(C)Cn1nc(-c2ccc(Cl)cc2)c2c(N)ncnc21`, 0.158 µM (active). Take `O=C(c1cc(C(F)(F)F)cc(C(F)(F)F)c1)N1CCC2(CC1)CN(Cc1ccccc1)C2`: the AC50 entry was “inactive”.

Consider `Cc1cc(C)cc(N(C(=O)C2CCCC2)C2C=CS(=O)(=O)C2)c1` (stereo not given), for which the AC50 result was “inactive”. On the same count and under the same terms, then `O=[N+]([O-])c1ccc2c(c1)S(=O)c1ccccc1-2` (stereo not given), with 0.2 µM (active); and `COc1cccc(OCC(=O)NN=C2c3ccccc3-c3ccccc32)c1`, with 0.501 µM (active); and `CC(C)OC(=O)C(CC(=O)O)N1CCOCC1` (stereo not given), with “inactive”.

For the molecule `Oc1cc(O)c2c(c1)O[C@@H](c1ccc(O)c(O)c1)[C@H](O[C@@]1(c3cc(O)c(O)c(O)c3)Oc3cc(O)cc(O)c3[C@H](O)[C@@H]1O)C2`, the activity, negative = inhibition is -13.3% [at 11.4 µM]. `c1c[nH]c(CN2CCN(Cc3ncc[nH]3)CC2)n1`: the activity, negative = inhibition was 0.981% [at 11.4 µM].

On to `C=CC[C@@H]1C=C[C@@H](O/N=C(/C)CCC(=O)OC[C@@H]2O[C@H](C#Cc3ccccc3)C=C[C@@H]2Oc2ccc(C)cc2)[C@@H](CO)O1`, for which the activity, negative = inhibition was 4% [at 11.4 µM]. For `CCOC(=O)[C@H](N)/C=C(\C)CP(=O)(O)O`, the AC50 result was “inactive”. `Clc1ccc(-c2nnc(-c3cccc4ccccc34)o2)cc1Cl`: the AC50 is 2 µM (active). Still for that read-out and setting: to `COCCn1c(=O)cnc2cnc(Oc3cccc(Cl)c3)nc21` belongs 3.16 µM (active); to `Cc1cc(Br)ccc1NCc1ccccn1`, 1.12 µM (active); to `COC(=O)[C@@]1(Cc2ccc(F)cc2)[C@H]2c3cc(C(=O)N4CCCC4)n(CCc4c[nH]c5ccccc45)c3C[C@H]2CN1C(=O)c1ccccc1`, “inactive”. With `CC[C@]1(C)CC(=O)NC1=O`, the AC50 entry is “inactive”. Regarding `COc1ncc2ncc(=O)n(C[C@H]3CCCO3)c2n1`, the AC50 was 15.8 µM (active). The same measure, in the same setting: then `Cc1ccc(C(=O)N/N=C/c2ccc([N+](=O)[O-])s2)cc1`, with 2.82 µM (active); and `N#Cc1ccc(C(c2nnnn2Cc2ccccc2)N2CCCC2)cc1` (stereo not given), with “inactive”.

For the molecule `COC(=O)c1c(NC(=O)c2ccco2)sc2c1CCC2`, the AC50 is 0.891 µM (active).

For the molecule `CC1CCCC(n2c(=S)[nH]c3ccccc3c2=O)C1C` (stereo not given), the AC50 is 7.08 µM (active).

As to `O=C(c1cc(C(F)(F)F)cc(C(F)(F)F)c1)N1CCC2(CC1)CCN(c1ncccn1)CC2`, the AC50 result was “inactive”. Same read-out and setting: then `CC(C)COc1ccc(C(=O)Nc2scc(-c3ccc(Cl)cc3Cl)c2C(N)=O)cc1`, with “inactive”; and `O=C(Nc1nc2ccc(F)cc2s1)C1CCCO1` (stereo not given), with 4.47 µM (active); and `Cc1cccc(N(CC(=O)NCCSCc2ccco2)S(=O)(=O)c2ccccc2)c1`, with “inactive”. The same measure, in the same setting: to `N#Cc1cccc(NC(=O)N2CCC3(CC2)CCN(C(=O)c2ccco2)CC3)c1` belongs “inactive”; to `O=c1c2ccccc2nc2n1CCC2`, 6.31 µM (active). The same measure, in the same setting: then `CC(=O)OCC1=C(C(=O)O)N2C(=O)[C@@H](NC(=O)Cc3cccs3)[C@@H]2SC1`, with “inactive”; and `N[C@H](C(=O)N[C@@H]1C(=O)N2C(C(=O)O)=C(Cl)CS[C@@H]12)c1ccccc1`, with “inactive”.

In the case of `CCOC(=O)C1=C(N)Oc2ccc(Br)cc2[C@@H]1[C@@H](C#N)C(=O)OCC`, the AC50 was 0.251 µM (active). `CC(C)(C)N(NC(=O)Nc1ccccc1)C(=O)c1ccccc1Cl`: the AC50 result was “inactive”.

On to `N#CC1=C(N)OC2=C(CC/C2=C\c2ccccc2)C1c1ccccc1` (stereo not given), for which the AC50 was 2.51 µM (active). On the same count and under the same terms, then `COc1cccc(CNCc2ccc(SC)cc2)c1OC`, with 15.8 µM (active).

Regarding `CCCOc1cc(N)ccc1C(=O)OCCN(CC)CC`, the half-maximal activity concentration (AC50) was 12.6 µM (active). On to `c1cnc(Nc2nc(-c3ccc4ccccc4c3)cs2)nc1`, for which the AC50 was 0.224 µM (active). The same measure, in the same setting: to `CCOC(=O)c1c(-c2cccc(C)c2)csc1NC(=O)c1c(-c2ccccc2)noc1C` belongs “inactive”. Still for that read-out and setting: to `NC(N)=NC(=O)Cc1c(Cl)cccc1Cl` belongs “inactive”. On to `Cc1cc(C(=O)CC#N)c(C)n1CC(F)(F)F`, for which the AC50 is 15.8 µM (active). Turning to `Cc1ncc(COP(=O)(O)O)c(C)c1O`, the activity, negative = inhibition was -20.3% [at 11.4 µM].

On to `CO[C@@H]1/C=C\CC(=O)N[C@@H](C)C(=O)OC[C@H](NS(=O)(=O)c2ccc(C)cc2)[C@H](C)/C=C\CC(=O)OC[C@H]1C`, for which the activity, negative = inhibition was 8.52% [at 11.4 µM].

Take `COC(=O)C/C=C\[C@@H](C)[C@@H](/C=N\O[C@@H](C)c1cc(-c2c(C)cc(C)cc2C)no1)NS(=O)(=O)c1ccc(C)cc1`: the activity, negative = inhibition was 4.06% [at 11.4 µM]. Turning to `CCn1c2ccccc2c2cc(/C=N/n3cn[nH]c3=S)ccc21`, the AC50 was 2.82 µM (active). In the case of `COC(=O)CCSc1cc([N+](=O)[O-])cc2c1c(C1OCCS1)nn2-c1ccccc1` (stereo not given), the AC50 was 28.2 µM (active). With `COc1ccc(CNc2ncnc3ccc(-c4c(C)noc4C)cc23)c(OC)c1`, the AC50 is 15.8 µM (active). As for `CO[C@H]1COC(=O)C/C=C\[C@@H](C)[C@H](OC)COC(=O)CCC[C@@H]1C`, the activity, negative = inhibition was -5.95% [at 11.4 µM].

`Cc1ccc(CNC(=O)C2(NC(=O)Nc3ccc(C)cc3)CCCCC2)cc1`: the AC50 entry is “inactive”. Still for that read-out and setting: then `O=C(NCCCN1CCN(c2ccccc2F)CC1)C1CCC(=O)N1C1CCCCC1` (stereo not given), with “inactive”; and `CCOc1nc(NCCN2CCOCC2)nc(Nc2ccc(C)cc2)n1`, with “inactive”. On the same count and under the same terms, then `C=CCOC(=O)/C(=C\c1cccc2ccccc12)NC(=O)c1ccccc1`, with 7.08 µM (active); and `COc1ccc(C(C(=O)NC2CCCCC2)N(C(=O)c2sc(C)nc2C)c2ccc(OC)cc2)cc1` (stereo not given), with “inactive”. Turning to `COCCNc1nc(-c2ccccc2CN(C)C)nc2ccccc12`, the AC50 was 10 µM (active). On to `Cc1ccc(S(=O)(=O)N(C)CC(=O)O/N=C(\N)c2ccccn2)cc1`, for which the AC50 result is “inactive”. In the case of `CN(C)[C@@H]1C(=O)C(C(N)=O)=C(O)[C@]2(O)C(=O)C3=C(O)c4c(O)ccc(Cl)c4[C@H](O)[C@H]3C[C@@H]12`, the AC50 entry is “inactive”. On the same count and under the same terms, to `CCOC(=O)c1nc2sc(C)c(C)c2c(=O)[nH]1` belongs 14.1 µM (active); to `Cn1cccc1C(=O)N1CCC[C@@]2(CCN(Cc3ccc(C#N)cc3)C2)C1`, “inactive”; to `COc1ccc(NC(C)=O)cc1NC(=O)CN1CCN(CC(=O)Nc2ccccc2Cl)CC1`, “inactive”. With `CCOc1cc(/C=N/NC(=O)COc2cccc(C)c2)ccc1OC(=O)c1cccs1`, the AC50 is 11.2 µM (active). As for `CCCCNc1cc(=O)oc2ccccc12`, the AC50 is 0.708 µM (active).

Regarding `O=C(c1ccc(Cl)cc1)N1CCN(C(=O)c2ccco2)CC1`, the AC50 entry is “inactive”.

For the molecule `CCOC(=O)COc1c(C=O)cc(Br)cc1OC`, the AC50 was 4.47 µM (active). In the case of `COc1ccc([C@@H](Nc2ccccn2)c2cc(C(C)(C)C)cc(C(C)(C)C)c2O)cc1`, the activity, negative = inhibition was 1.22% [at 2.29 µM].

With `Cc1nn(C(C)C(=O)Nc2sc3c(c2C#N)CCCC3)c(C)c1[N+](=O)[O-]` (stereo not given), the AC50 was 3.55 µM (active). Regarding `CC1(C)O[C@H]2[C@@H](O1)[C@@H](On1nnc3ccc(Cl)cc31)O[C@@H]2[C@@H]1COC(C)(C)O1`, the activity, negative = inhibition is -10.9% [at 2.29 µM]. `Cc1ccc(C(c2ccc(C)o2)c2cccc([N+](=O)[O-])c2O)o1`: the AC50 is 11.2 µM (active). Still for that read-out and setting: to `COc1cc(/C=C/C(=O)N2CCN(CC(O)COc3ccccc3)CC2)cc(OC)c1OC` (stereo not given) belongs “inactive”.

In the case of `O=C(c1ccc2ncsc2c1)N1CCN(c2ccc(O)cc2)CC1`, the AC50 entry is “inactive”. As to `CCCn1nc2cc(C(=O)NCc3ccccc3OC)ccc2c1OCC`, the AC50 entry is “inactive”. As to `NC(N)=NC(N)=Nc1ccc(S(N)(=O)=O)cc1`, the activity, negative = inhibition is -9.8% [at 11.4 µM].

As for `CSc1nsc(SC)c1C(=O)Nc1ccc(C)cc1`, the AC50 was 7.08 µM (active).

Regarding `CCc1c2c(nc3cccc(OC)c13)OC(CC)C2` (stereo not given), the AC50 was 2 µM (active).

Take `CCOC(=O)c1cc2c(=O)n3ccccc3nc2n(CCCOC)c1=NC(C)=O`: the AC50 was 12.6 µM (active). The same measure, in the same setting: then `CCOc1ccc2c(c1)nc(SCC(=O)c1ccc(Br)s1)n2C`, with 2.24 µM (active).

In the case of `CC(C)CNC(=O)O`, the activity, negative = inhibition was -14.2% [at 11.4 µM]. Consider `CS/C(N)=N/N=C/c1ccc([N+](=O)[O-])cc1`, for which the AC50 is 14.1 µM (active).

For orientation: AC50 means the concentration at which the activity in the assay is half-maximal.
